Compound activity (PubChem BioAssay)
Only a selection was taken, and hits are over-represented in it overall.
NS1 function inh = influenza NS1 inhibition; Potency, µM (doses to about 46.1 µM), inactives show at the top dose activity, positive = more growth; hit rate 0.4% among 270,000; AID 2326; note: potency is the fitted concentration of half-maximal effect; actives are rising curves; nearly all actives have a fitted effect of over 50% in size
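OD600 was taken as the measure of yeast growth restored by compound in an NS1-expressing S. cerevisiae strain. Cells had been washed out of glucose medium and diluted 1:100 into galactose -URA medium, pH 6.0.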
TbPYK inhibitor = T. brucei pyruvate kinase inhibition | TbPYK enzyme, Kinase-Glo Plus ATP luminescence, 45 min | Potency, µM (highest dose often 76.8 µM), for inactives: at the top dose activity, negative = inhibition, most hits filed as inhibitors | hit rate 0.12% among 410,000; active = well fitted curve in the direction sought with a large enough effect; inconclusive = small, poorly fitted or top-dose-only effect, or another doubt; inactive = no such curve, though single readings can be large; an effect the other way counts as inactive or inconclusive; note: potency is the fitted concentration of half-maximal effect; % is set by controls: 0 for no effect and ±100 for the full control effect; nearly all actives have a fitted effect of over 50% in size
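Quantitative HTS: titrated library compounds versus trypanosomal pyruvate kinase in TEA buffer (pH 7.2) containing KCl, MgCl2, BSA and Tween-20. Reactions were initiated with ADP, 130 uM final. Kinase-Glo Plus luminescence was read after 45 min at RT.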
Shiga inhibitor = inhibitors of Shiga toxin in Vero cells; hit rate 9.2% among 290,000; inhibition, % at 38.7 µM; Vero cells, Shiga toxin protein synthesis inhibition reporter; in the data active = inhibition mostly above about 28%, no sharp cut-off; inactive = mostly below about 43%; note: 0% is about no effect
SARS PLP yeast = blocks SARS-CoV papain-like protease in a yeast assay; S. cerevisiae expressing SARS-CoV PLpro, growth rescue; Potency, µM (top dose mostly 32.9 µM), without a hit: top-dose activity, positive = growth rescue, usual class: activators; hit rate 0.19% among 330,000; AID 485353; note: potency is the fitted concentration of half-maximal effect; 0% is about no effect; nearly all actives have a fitted effect of over 55% in size
Cycloheximide cs = counter-screen hit for Shiga toxin inhibitors, cycloheximide. AID 2314. hit rate 12% among 300,000. cell reporter, cycloheximide protein synthesis inhibition counterscreen. max response, %; in the data active = max response mostly above about 13%, no sharp cut-off; inactive = mostly below about 14%; note: read at 38.3 µM for the half of the compounds with a filed dose; 0% is about no effect
LmPK inhibitor = inhibitors of Leishmania mexicana pyruvate kinase | Q27686 | purified LmPK, Kinase-Glo ATP luminescence, 1 h | Potency, µM (doses to about 57.5 µM), for the others: at the highest dose activity change, negative = inhibition, usual class: inhibitors | hit rate 0.37% among 290,000; active = well fitted curve in the direction sought with a large enough effect; inconclusive = small, poorly fitted or top-dose-only effect, or another doubt; inactive = no such curve, though single readings can be large; an effect the other way counts as inactive or inconclusive; note: potency is the fitted concentration of half-maximal effect; % is set by controls: 0 for no effect and ±100 for the full control effect
Target sequence (Q27686 whole entry, looked up): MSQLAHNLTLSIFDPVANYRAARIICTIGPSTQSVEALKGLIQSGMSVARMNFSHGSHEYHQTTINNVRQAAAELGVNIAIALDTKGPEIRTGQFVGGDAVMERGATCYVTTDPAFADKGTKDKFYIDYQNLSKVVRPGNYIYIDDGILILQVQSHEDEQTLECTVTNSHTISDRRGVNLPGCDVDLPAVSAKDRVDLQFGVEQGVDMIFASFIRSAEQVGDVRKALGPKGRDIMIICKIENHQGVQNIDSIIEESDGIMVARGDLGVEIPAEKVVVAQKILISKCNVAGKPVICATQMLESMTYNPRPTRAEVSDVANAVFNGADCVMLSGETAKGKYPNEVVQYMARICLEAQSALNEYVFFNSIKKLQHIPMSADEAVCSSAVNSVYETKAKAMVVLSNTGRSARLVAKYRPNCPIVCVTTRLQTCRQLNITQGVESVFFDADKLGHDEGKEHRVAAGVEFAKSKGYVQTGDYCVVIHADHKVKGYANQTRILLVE
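In 50 mM imidazole pH 7.2 with 7 mM MgCl2, LmPK (0.1 nM) turned over PEP (0.5 mM) and ADP (0.1 mM) for 1 h at room temperature. Luciferase read-out of ATP.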
Flu NS1 inh = influenza NS1 function inhibition validation; shares compounds with NS1 function inh; 1,400 tested, under 10 active; influenza NS1 function cell assay, 15-point titration; activity change, negative = inhibition, % at 32.9 µM; note: 0% is about no effect
Flu PR8 replic = influenza NS1 inhibitors: inhibition of influenza A/PR/8/34 replication; hit rate 30% among 95; shares compounds with NS1 function inh; MDCK infected influenza A/PR/8/34, virus titer TCID50; hits give low values; AID 504647; virus titer (log TCID50), log10 TCID50 at 5 µM; call rule not given here
Active calls of the source: *; i = inactive; ? = inconclusive; / = no result given; [ ] = remark or other dose. Unless noted, calls come from the whole dose curve.

SMILES | NS1 function inh | TbPYK inhibitor | Shiga inhibitor | SARS PLP yeast | Cycloheximide cs | LmPK inhibitor | Flu NS1 inh | others
Cc1ccc(S(=O)(=O)/N=C(/Nc2ccc([N+](=O)[O-])cc2[N+](=O)[O-])c2ccccc2)cc1 | / | 5% | / | -28% | / | / | /
COc1ccc(NC(=O)CCN2C(=O)c3cccc([N+](=O)[O-])c3C2=O)cc1 | 14% | -13% | 9 | 0% | -2 | -3% | /
COc1ccc(NC2CC(=O)N(C(C)C)C2=O)cc1 (stereo unspecified) | -1% | -10% | 23 | -1% | 8 | -3% | /
Cc1ccc(S(=O)(=O)N(C)c2cc(S(=O)(=O)N3CCC(C)CC3)c(C)cc2C)cc1 | 11µM* | -8% | 7 | -6% | -1 | 5% | 10
COc1ccc2cc(/C=N/NC(=O)c3ccc(CN(c4cccc(Cl)c4Cl)S(C)(=O)=O)cc3)c(Cl)nc2c1 | 13µM* | 0% | 25 | -7% | 7 | 1% | ?
Cc1ccc(-c2nc3ncccn3c2Nc2ccc3c(c2)OCCO3)cc1 | -8% | -5% | -5 | 0% | 3 | 12% | /
CCOC(=O)c1c(C)[nH]c(C(=O)C(C)OC(=O)c2cccc(OCc3c(C)noc3C)c2)c1C (stereo unspecified) | 13µM* | -17% | 29 | -2% | 17* | 6% | -8
COc1cccc(CN(C(=O)Cc2c[nH]c3ccccc23)C(C(=O)NC2CCCCC2)c2cccs2)c1 (stereo unspecified) | 7.1µM* | / | 12 | -4% | 12 | 2% | -8
O=C(/C=C/c1ccc(Br)cc1)c1ccc(NC2=NCCCS2)cc1 | ? | 3% | 7 | -10% | 11 | -4% | ?
Cc1cc(NC(=O)NCc2ccccc2)c(=O)n(Cc2ccccc2F)c1 | 9% | 1% | -5 | 0% | 2 | 4% | /
COc1ccc(-n2c(SCC(=O)Nc3ccc4c(c3)OCO4)nc3ccccc3c2=O)cc1 | 22µM* | -1% | -9 | -17% | -1 | -2% | 18
CN(C)c1oc(-c2ccc(OCc3ccc(Cl)cc3)cc2)nc1C#N | 10µM* | 1% | -13 | -1% | 9 | -1% | -3
Nc1ccccc1C#Cc1ccc2[nH]ccc2c1 | / | 2% | / | / | / | / | /
Cc1ccc(N2C(=O)CC(=O)NC2=O)cc1Cl | 10µM* | -8% | -1 | 5% | 2 | 10% | 20
COC(=O)C1=C(C)N(Cc2ccc(C)cc2)C(=O)/C1=C\c1ccc(O)c(OC)c1 | 10µM* | ? | -6 | 3% | -3 | -21% | ?
O=C1CCSC2(C(=O)N(Cc3ccc(F)cc3)c3ccccc32)N1c1cccc(F)c1 (stereo unspecified) | / | -1%[15.4 µM] | / | / | / | / | /
COc1cccc2c(=O)n(CC(=O)Nc3ccccc3)ccc12 | 4% | 3% | 11 | 2% | 7 | -1% | /
CC(=O)Nc1ccc2oc(C)nc2c1 | 0% | -13% | 6 | -1% | -1 | -6% | /
COc1ccc(S(=O)(=O)N2CCN(C(=O)C3CC3)CC2)cc1 | ? | -2% | -6 | 9% | 2 | 1% | -2
COc1ccc(N2C(=O)N3[C@H](c4cccc(C)c4)[C@@H]4C(=O)N(Cc5ccccc5)C(=O)[C@@H]4[C@]3(Cc3ccccc3)C2=O)cc1 | 14µM* | 0% | 0 | 21% | 5 | 8% | -11 | Flu PR8 replic=7.5*
Cc1ccc(C)c2[nH]c(=O)c(C(c3nnnn3Cc3ccccc3)N3CCc4ccccc4C3)cc12 (stereo unspecified) | 10µM* | 4% | -30 | -2% | -6 | -1% | 12
O=C1CCC/C(=N\NC(=O)c2ccc(CSc3cccc4cccnc34)cc2)C1 | / | -2% | 3 | 2% | -1 | -3% | /
CCCCCCn1c(-c2ccco2)nc2oc3cc(OC)ccc3c(=O)c2c1=O | 13µM* | -29% | 6 | -13% | 1 | -5% | -37
CC(C)(C)n1ncc2c(=O)n(CC(=O)Nc3ccc(Cl)cc3)cnc21 | -12% | 3% | -6 | 3% | 1 | 4% | /
CCOc1ccc(-c2c(C)nn3c(C)c(C(=O)NCc4cccc(OC)c4)cnc23)cc1OCC | / | -6% | / | / | / | / | /
SMILES | NS1 function inh | TbPYK inhibitor | Shiga inhibitor | SARS PLP yeast | Cycloheximide cs | LmPK inhibitor | Flu NS1 inh | others
Cc1ccc2cc(C3C(C#N)=C(N)Oc4c3ccc3cccnc43)c(=O)[nH]c2c1 (stereo unspecified) | 2.8µM* | 50% | -3 | 27% | 8 | 2% | 8
Cc1ccc(S(=O)(=O)CCC(=O)OCC(=O)N2CC(=O)Nc3ccccc32)cc1 | ? | 0% | 37 | 14% | 1 | 7% | -5
COc1ccc(C)cc1NC(=O)C(Sc1nnc(-c2cccs2)o1)c1ccccc1 (stereo unspecified) | 11µM* | 0% | -2 | 15% | 11 | -3% | -26
C[C@H](CO)N1C[C@H](C)[C@@H](CN(C)Cc2ccccc2)Oc2c(NC(=O)C3CC3)cccc2C1=O | / | 4% | / | 9% | / | / | /
COc1cc(/C=C\C(=O)NCc2ccc3[nH]c(C)cc3c2)cc(OC)c1OC | 1.3µM* | 3% | -2 | 9% | -2 | 2% | 21
O=c1cc(-c2ccccc2Cl)oc2c([N+](=O)[O-])ccc(O)c12 | / | / | i | / | -6 | / | /
Cc1cccc(C(=O)N[C@H](C(=O)Nc2ccc3c(c2)OCO3)C(C)C)c1 | / | -5% | / | -17% | / | / | /
COc1ccc(S(=O)(=O)N2CCC(N3CCCCC3)CC2)cc1 | 1.1µM* | -8% | -8 | 15% | 0 | 0% | 11
S=c1[nH]nc(-c2ccccn2)n1/N=C/c1ccccc1 | 13% | ? | -13 | -1% | -4 | 4% | /
CCOC(=O)c1cc(/C(C)=N/OC(=O)c2ccc(C(C)(C)C)cc2)on1 | 6% | 1% | -7 | 1% | -1 | 4% | /
Cc1cc(NC(=O)CSc2nc3cc4c(cc3c(=O)n2CCc2ccccc2)OCO4)no1 | 13µM* | -7% | 1 | 0% | 9.4* | 2% | 0
NNC(=O)COc1ccc2oc3c(c2c1)CCCC3 | 25% | 1% | -3 | -12% | 1 | -1% | /
O=c1cc(-c2ccco2)oc2ccc(Cl)cc12 | -14% | 0% | 28 | -2% | 1 | -2% | /
COc1ccc(C(=O)N(C)C2CCCc3ccccc32)cc1OC1CCN(C(C)C)CC1 (stereo unspecified) | 4% | 1% | -18 | -1% | 14 | -6% | /
Cc1ccc(/C=C/c2onc(C)c2S(=O)(=O)N2CCC(C(=O)N3CCN(c4ccccc4F)CC3)CC2)cc1 | / | 2% | / | / | / | / | /
CCc1cccc(C)c1NC(=O)C1C2CCC(O2)C1C(=O)O (stereo unspecified) | 2% | -3% | -4 | 2% | -4 | -10% | /
COc1cc(C(C(=O)NC2CCCCC2)N(C(=O)Cc2c[nH]c3ccccc23)c2ccc(C)cc2)cc(OC)c1OC (stereo unspecified) | 11µM* | -17% | -16 | -6% | -1 | 3% | 14
